# Laboratory results: ChEMBL document CHEMBL1201862, “PubChem BioAssay data set” (2004)
# Among all 400,000 compounds or so, about 2,100 (0.53%) were called active. Roughly 14% stayed inconclusive and do not appear here. How the calls were made is not given here. For the sample, actives were picked, then their nearest neighbours and some compounds at random.
# Molecular target: Ataxin-2 (Homo sapiens) (UniProt Q99700)
# Experiment: qHTS for Inhibitors of ATXN expression.
# Type: functional
# Ataxin-2 (Homo sapiens), sequence (Q99700 whole entry): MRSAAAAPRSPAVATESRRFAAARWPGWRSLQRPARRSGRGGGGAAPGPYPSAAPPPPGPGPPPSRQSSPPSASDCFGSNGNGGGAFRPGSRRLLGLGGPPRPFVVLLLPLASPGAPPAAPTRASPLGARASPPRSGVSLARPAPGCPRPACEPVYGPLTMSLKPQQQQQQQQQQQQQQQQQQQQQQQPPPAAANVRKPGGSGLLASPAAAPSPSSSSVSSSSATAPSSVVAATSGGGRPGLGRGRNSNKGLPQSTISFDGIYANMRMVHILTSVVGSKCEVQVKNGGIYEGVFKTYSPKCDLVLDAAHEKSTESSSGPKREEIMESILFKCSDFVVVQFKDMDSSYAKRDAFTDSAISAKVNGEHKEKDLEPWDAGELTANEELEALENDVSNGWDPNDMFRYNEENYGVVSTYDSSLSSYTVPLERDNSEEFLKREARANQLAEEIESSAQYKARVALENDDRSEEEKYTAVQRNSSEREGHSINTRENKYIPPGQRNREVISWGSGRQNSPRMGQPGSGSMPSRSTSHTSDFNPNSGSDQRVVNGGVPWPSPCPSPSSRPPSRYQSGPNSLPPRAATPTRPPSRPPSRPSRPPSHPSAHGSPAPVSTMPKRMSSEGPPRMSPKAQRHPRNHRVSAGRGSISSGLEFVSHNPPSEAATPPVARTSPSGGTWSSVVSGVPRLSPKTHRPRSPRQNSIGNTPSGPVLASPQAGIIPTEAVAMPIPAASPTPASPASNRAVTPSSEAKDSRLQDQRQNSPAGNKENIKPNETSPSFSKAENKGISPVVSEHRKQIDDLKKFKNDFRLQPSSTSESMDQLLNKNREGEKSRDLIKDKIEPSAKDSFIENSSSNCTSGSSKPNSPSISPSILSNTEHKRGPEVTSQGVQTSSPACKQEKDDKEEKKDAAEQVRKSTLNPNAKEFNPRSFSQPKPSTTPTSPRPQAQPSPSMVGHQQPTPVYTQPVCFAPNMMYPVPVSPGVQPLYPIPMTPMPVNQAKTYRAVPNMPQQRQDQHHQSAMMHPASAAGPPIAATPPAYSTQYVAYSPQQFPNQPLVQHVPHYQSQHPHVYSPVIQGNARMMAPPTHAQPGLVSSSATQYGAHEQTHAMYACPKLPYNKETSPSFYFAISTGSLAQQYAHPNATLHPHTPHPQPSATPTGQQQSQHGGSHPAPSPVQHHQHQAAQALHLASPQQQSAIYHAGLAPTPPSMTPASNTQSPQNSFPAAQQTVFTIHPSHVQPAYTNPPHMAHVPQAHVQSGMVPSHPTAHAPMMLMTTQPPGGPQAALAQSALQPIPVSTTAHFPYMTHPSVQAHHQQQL
row,SMILES,Potency
1,CCOCCn1c(CN2CCCC(C)C2)nc2c1c(=O)n(C)c(=O)n2C (configuration not stated),inactive
2,COc1cc(/C=C2\C(=N)N3N=C(CC(=O)N4CCCCC4)SC3=NC2=O)cc(OC)c1O,inactive
3,COc1ccc(-n2c(=O)c(CCC(=O)NCCc3ccccc3F)nc3ccccc32)cc1,inactive
4,NC(=O)CC(NC(=O)c1ccc(Br)cc1)c1ccc(NCc2ccc(F)cc2)c([N+](=O)[O-])c1 (configuration not stated),39.8 µM (active)
5,Cc1cc(/C=C(/C#N)c2nc3ccccc3[nH]2)c(C)n1-c1ccccc1C(=O)O,inactive
6,Cc1ccc(S(=O)(=O)Nc2ccccc2/C=N/c2nc3ccccc3n2C(C)C)cc1,inactive
7,O=C(CCl)N1CCN(S(=O)(=O)c2ccc3c(c2)CCC3)CC1,8.91 µM (active)
8,C=CCN=C(S)Nc1ccc(C(N)=O)cc1,inactive
9,CC(C)(C)C(=O)Cn1ncc(Br)c(Br)c1=O,15.8 µM (active)
10,CCc1nc2ccc(C(=O)Nc3ccc(OC)c(OC)c3)cn2c1N(C)CCC(C)C,31.6 µM (active)
11,Cc1nn(C)c(Sc2ccccn2)c1[N+](=O)[O-],inactive
12,N#CC(c1nc2ccccc2nc1N1CCOCC1)S(=O)(=O)c1ccccc1 (configuration not stated),inactive
13,COCCCn1c(C(=O)N2CCOCC2)cc2c(=O)n3ccccc3nc21,inactive
14,CCOCCCn1c(=N)c(C(=O)NC2CCCC2)cc2c(=O)n3cc(C)ccc3nc21,inactive
15,CCOC(=O)CC1c2nc3ccccc3cc2CN1C(=O)OCC (configuration not stated),inactive
16,Cc1ccc2nc(N3CCN(C=O)CC3)nc(-c3ccccc3)c2c1,inactive
17,COc1cc(/C=N/Nc2nc(-c3ccc(S(=O)(=O)N(C)C)cc3)cs2)ccc1O,35.5 µM (active)
18,CNC(=O)/C(C#N)=C/c1ccc(-c2nc3ccccc3s2)o1,inactive
19,Cc1ccc(S(=O)(=O)N(CC(O)Cn2c3ccccc3c3ccccc32)c2cccc(C(=O)NCCO)c2)cc1 (configuration not stated),35.5 µM (active)

row,SMILES,Potency
1,O=C(O)c1cc(Cl)c(Cl)cc1C(=O)N(Cc1ccccc1)Cc1ccccc1,inactive
2,COc1ccc(C(=O)/C=C2\Sc3ccccc3N2C)cc1,inactive
3,COc1cc(/C=C/C(=O)OCC(=O)Nc2ccc(Cl)cn2)ccc1O,inactive
4,COc1ccc(/C=C/C(=O)c2ccc3ccccc3c2O)cc1CN1CCOCC1,inactive
5,COC(=O)CCC(=O)N1CCCC(N2CCN(c3cccc(C(F)(F)F)c3)CC2)C1 (configuration not stated),inactive
6,CC(=O)c1cccc(NC(=O)/C=C/c2ccc([N+](=O)[O-])s2)c1,5.97 µM (active)
7,CCCc1nc2ccc(C)cn2c1Cc1ccccc1OC,39.8 µM (active)
8,CCN(CC)c1ccc(/C=N/NC(=O)c2nnn(-c3nonc3N)c2-c2ccc(C)cc2)cc1,inactive
9,CC(C)(C)c1ccc(C(=O)CC(Sc2ccc(Cl)cc2)C(=O)O)cc1 (configuration not stated),39.8 µM (active)
10,Cc1cc(F)ccc1S(=O)(=O)Nc1ccc2c(c1)CCCN2C(=O)c1cccs1,39.8 µM (active)
11,CCOc1ccc(-c2cn3c(n2)sc2cc(C(=O)NCCCN4CCCCCC4)ccc23)cc1,22.4 µM (active)
12,Cc1ccc(-c2cc(C#N)c(=O)n(Cc3c(Cl)cccc3Cl)c2)cc1,inactive
13,CCN1CCN(C(c2ccc(C(F)(F)F)cc2)c2ccc3cccnc3c2O)CC1 (configuration not stated),inactive
14,CC(C)(C)OC(=O)NCc1ccc(CNC(=O)c2[nH]cnc2C(=O)NC2CCN(C(=O)OC(C)(C)C)CC2)cc1,20 µM (active)
15,CCCCN(CCCNC(=O)c1cc(Nc2ccc(OC)c(OC)c2)nc2ccccc12)Cc1ccccc1,22.4 µM (active)
16,C=C1C(=O)C2=CC1CCC(=O)C1(C)CCC(OC(C)=O)C(C)(C)C1CC2O (configuration not stated),28.2 µM (active)
17,O=S(=O)(c1cc(Cl)ccc1Cl)N1CCN(c2ccccn2)CC1,inactive
18,CN1CCN(Cc2c(O)ccc3cc(-c4ccccn4)c(=O)oc23)CC1,inactive
19,N#C/C(=N\Nc1ccc(Cl)c(Cl)c1)C(=O)C1CC1,25.1 µM (active)

row,SMILES,Potency
1,O=[N+]([O-])c1cc(/C=N/N=C(/Nc2ccccn2)c2ccccn2)ccc1O,2.67 µM (active)
2,Cc1nn(-c2ccccc2)c(Cl)c1C(=O)N1CCN(c2ncnc3c2cnn3-c2ccccc2)CC1,31.6 µM (active)
3,O=C1CCn2c1c(O)c1ccccc1c2=O,inactive
4,Cc1cc(-c2nc3cccnc3s2)ccc1NS(=O)(=O)c1ccc2c(c1)OCCO2,inactive
5,O=C(CCl)N1N=C(c2cccs2)CC1c1ccco1 (configuration not stated),5.32 µM (active)
6,Cc1cc(C)n(CCC(=O)Nc2cccc(F)c2)n1,inactive
7,Cc1ccn2cc(-c3cc4ccccc4oc3=O)nc2c1,inactive
8,CCN(CC)c1ccc2cc(-c3nnc(-c4ccccc4)o3)c(=O)oc2c1,inactive
9,COCCCN=C(S)NCCNc1nc2c(C)c(C)ccc2cc1C#N,inactive
10,O=c1c2ccccc2n(CC(O)CN2CCOCC2)c2ccccc12 (configuration not stated),inactive
11,Cc1nc2ccccc2nc(C)c1=NOCc1cccc(F)c1,inactive
12,CC(=O)Nc1ccc(S(=O)(=O)NC(C)C(=O)NCC(c2ccco2)N2CCCCC2)cc1 (configuration not stated),inactive
13,C[C@H]1CN([C@@H](C)CO)S(=O)(=O)c2ccc(Br)cc2O[C@@H]1CN(C)Cc1cccc(F)c1,25.1 µM (active)
14,COc1ccccc1[C@@H]1C(c2cccc(Cl)c2)=NN(c2ccccc2)[C@H]1C(=O)N1CCOC1=O,inactive
15,CC1CN(c2ccc([N+](=O)[O-])c(NCCOc3ccc(Cl)cc3)c2)CC(C)N1 (configuration not stated),inactive
16,Cc1cc(O)cc2c1C(=O)/C(=C/c1ccco1)O2,inactive
17,CSc1ccccc1NC(=O)c1cc(CC(C)C)on1,inactive
18,Cc1ccc(S(=O)(=O)Nc2cc(C)c(O)c(Sc3nnc(C)[nH]3)c2)cc1,inactive
19,COc1cccc(N/C(SC)=C(/C#N)C(=O)NCc2cccs2)c1,inactive
